Here are results for 40 compounds from PubChem BioAssay (NCI).

The structures appear in SMILES notation. This is part of a sample that, as a whole, favours compounds with a hit. Of some 79,000 tested, about 15% had one in any assay. Values without a mark were called inactive. The source made the active and inactive calls. Rule as the data show it: active = growth inhibition above about 70%; inactive = the rest.

The first test is described as follows: NCI Yeast Anticancer Drug Screen. Data for the bub3 strain (AID 167). The settings on record: S. cerevisiae bub3 mutant strain, at 5.0 µM (retest, dose inferred, filed as 0.5), stronger effect = higher value. The gist of the method: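 Growth of a checkpoint-deficient yeast mutant is measured after compound exposure. Values represent inhibition relative to vehicle.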
Take `N#C/C(=C\C(Cl)=C/c1ccccc1)C(N)=S`: the growth inhibition was 79% (active).
Same read-out and setting: the result for `CC[N+](C)(CC)CCC(=O)/C=C/c1ccccc1` reads 3%.
For `CC(=O)n1c(=S)n(C(C)=O)c2ccccc21`, the growth inhibition was -23%.
For `Nc1ccccc1/C=C1/Sc2cc[nH]c2C1=O`, the growth inhibition is 15%.
Regarding `C=C1CC2(CCCC3(CC(=C)C(=O)O3)C2(C)C)OC1=O` (stereo not given), the growth inhibition was 7%.
The same measure, in the same setting: in the case of `O=C1/C(=C\c2ccc(Cl)cc2Cl)Sc2scc(-c3ccc(O)c(O)c3)[n+]21` it was -10%.
`COc1cc(OC(C)C)cc2c1C(=O)C(C(O)(O)C(F)(F)F)=CC2=O`: the growth inhibition was 6%.
Regarding `Cc1c(N=Nc2ccc(Br)cc2)c(-c2ccccc2)nn1C(N)=S`, the growth inhibition was 7%.
`COc1ccc2nc3c([N+](=O)[O-])ccc(NCCCN(C)C)c3c(N)c2c1`: the growth inhibition is -22%.
Same read-out and setting: in the case of `CN(C)CCC[Si]1(C)c2ccccc2CCc2ccccc21` it was -8%; in that of `CC(=O)N(C)c1cc(NCc2ccccc2)ccc1OCc1ccccc1`, -7%; in that of `ClCCOCCOc1c(Cl)cc(Cl)c(Cl)c1Cl`, 3%.
Take `Nc1ccc2nc(N)sc2c1`: the growth inhibition is -2%.
For `CC(C)(C)c1cc(C2c3cc4c(cc3OC(O)(CO)C2C(=O)O)OCO4)cc(C(C)(C)C)c1O` (stereo not given) (tested in a mixture with another compound), the growth inhibition is -10%.
With `COc1ccc(C2COc3c(ccc(O)c3O)C2)cc1OC` (stereo not given), the growth inhibition was 0%.
For the compound `Cc1ccc(OCC2CO2)c(Br)c1` (stereo not given), the growth inhibition is -1%.
The same measure, in the same setting: in the case of `CCN(CC)CCNc1ccc(C)c2sc3c(OC)cccc3c(=O)c12` it was -1%; in that of `CC(C)C(O)C(C)C`, 1%; in that of `O=C1CSC2(CCN(CCCN3c4ccccc4Sc4ccc(Cl)cc43)CC2)N1`, -2%.
For the compound `C1=CN2C(c3ccccc3)=NN(c3ccccc3)[C@@H]2c2ccccc21`, the growth inhibition is 1%.
Consider `CC(=O)Nc1ccc(-c2csc(Nc3ccnc4cc(Cl)ccc34)n2)cc1`, for which the growth inhibition was -2%.
In the case of `O=C(Nc1ccc(/C=C/c2ccc(NC(=O)c3cc(S(=O)(=O)O)c4cccnc4c3O)cc2S(=O)(=O)O)c(S(=O)(=O)O)c1)c1cc(S(=O)(=O)O)c2cccnc2c1O`, the growth inhibition is 13%.
With `COc1ccccc1C1C2=C(COC2=O)OC(C)(C)Oc2cc3c(cc21)OCO3` (stereo not given), the growth inhibition is -22%.
Still for that read-out and setting: the result for `COC(=O)CSc1n[nH]c(-c2ccc(O)c([N+](=O)[O-])c2)n1` reads 35%; that for `COc1ccc(CN2CCCN(Cc3ccc(OC)cc3OC)C2c2cccc([N+](=O)[O-])c2O)c(OC)c1`, -5%; that for `Oc1c(Cl)cc(C(c2cc(Cl)c(O)c(Cl)c2)C(Cl)(Cl)Cl)cc1Cl`, 96% (active).
Regarding `Cc1cc(Cl)cc2c1NC(=O)C2(O)C/C(=N/NC(=O)CC#N)c1cccc([N+](=O)[O-])c1` (stereo not given), the growth inhibition was 1%.
Regarding `COc1ccc(C2Oc3ccc(Cl)cc3C=C2[N+](=O)[O-])cc1` (stereo not given), the growth inhibition is 99% (active).
For the compound `CN(Cc1cc(Cl)cc(Cl)c1O)Cc1c(O)ccc2ccccc12`, the growth inhibition is -11%.
As for `Cc1c(NC(=O)/C(=N/NC(=S)N=N)C2C(=O)CC(C)(C)CC2=O)c(O)c2ccccc2c1O`, the growth inhibition was 16%.
As for `O=C1CCC(Cc2ccccc2Br)C(=O)N1` (stereo not given), the growth inhibition is -4%.
Consider `O=C1CSc2ccccc2-n2cccc21`, for which the growth inhibition was 77% (active).
Turning to `CCCc1cc2c(cc1CS(=O)(=O)CC)OCO2`, the growth inhibition was 23%.
On to `CS(=O)(=O)C(c1nc2nnc(NC(=O)Nc3ccc(Cl)cc3)n2[nH]c1=O)c1nc2nnc(NC(=O)Nc3ccc(Cl)cc3)n2[nH]c1=O`, for which the growth inhibition was -41%.
As for `COc1cc(C2c3cc4c(cc3OC3(O)C=C(C)OC(=O)C23)OCO4)cc(OC)c1OC` (stereo not given), the growth inhibition was -1%.
With `CC(C)OCc1cccc2ccnc(COC(C)C)c12`, the growth inhibition was -11%.
As to `COc1cc2c(cc1OC)-c1nc(Nc3ccccc3)sc1CC2`, the growth inhibition is 1%.
With `NC(=O)CCSC(=S)N1CCOCC1`, the growth inhibition was 39%.
As for `CC1=C(c2ccccc2)C(=O)OC1=O`, the growth inhibition is -2%.
Regarding `CC1=C(C)CC2C(=O)C(C(O)CC(C)C)=CC(=O)C2C1` (stereo not given), the growth inhibition is -10%.

The same test, now with this note: S. cerevisiae bub3 mutant strain, at 50.0 µM (retest, dose inferred, filed as 5.0), stronger effect = higher value.
`N#C/C(=C\C(Cl)=C/c1ccccc1)C(N)=S`: the growth inhibition is 98% (active).
On the same count and under the same terms, in the case of `CC[N+](C)(CC)CCC(=O)/C=C/c1ccccc1` it was 74% (active); in that of `CC(=O)n1c(=S)n(C(C)=O)c2ccccc21`, 76% (active); in that of `Nc1ccccc1/C=C1/Sc2cc[nH]c2C1=O`, 40%.
For `C=C1CC2(CCCC3(CC(=C)C(=O)O3)C2(C)C)OC1=O` (stereo not given), the growth inhibition was 96% (active).
Still for that read-out and setting: the result for `O=C1/C(=C\c2ccc(Cl)cc2Cl)Sc2scc(-c3ccc(O)c(O)c3)[n+]21` reads 81% (active).
As to `COc1cc(OC(C)C)cc2c1C(=O)C(C(O)(O)C(F)(F)F)=CC2=O`, the growth inhibition was 88% (active).
In the case of `Cc1c(N=Nc2ccc(Br)cc2)c(-c2ccccc2)nn1C(N)=S`, the growth inhibition is 95% (active).
Take `COc1ccc2nc3c([N+](=O)[O-])ccc(NCCCN(C)C)c3c(N)c2c1`: the growth inhibition was 85% (active).
For the compound `CN(C)CCC[Si]1(C)c2ccccc2CCc2ccccc21`, the growth inhibition was 6%.
Take `CC(=O)N(C)c1cc(NCc2ccccc2)ccc1OCc1ccccc1`: the growth inhibition was -65%.
Take `ClCCOCCOc1c(Cl)cc(Cl)c(Cl)c1Cl`: the growth inhibition was 14%.
Consider `Nc1ccc2nc(N)sc2c1`, for which the growth inhibition was 90% (active).
On to `CC(C)(C)c1cc(C2c3cc4c(cc3OC(O)(CO)C2C(=O)O)OCO4)cc(C(C)(C)C)c1O` (stereo not given) (tested in a mixture with another compound), for which the growth inhibition is 63%.
In the case of `COc1ccc(C2COc3c(ccc(O)c3O)C2)cc1OC` (stereo not given), the growth inhibition is 26%.
For the compound `Cc1ccc(OCC2CO2)c(Br)c1` (stereo not given), the growth inhibition is 1%.
Turning to `CCN(CC)CCNc1ccc(C)c2sc3c(OC)cccc3c(=O)c12`, the growth inhibition is 11%.
With `CC(C)C(O)C(C)C`, the growth inhibition was -7%.
For the compound `O=C1CSC2(CCN(CCCN3c4ccccc4Sc4ccc(Cl)cc43)CC2)N1`, the growth inhibition is 99% (active).
Still for that read-out and setting: the result for `C1=CN2C(c3ccccc3)=NN(c3ccccc3)[C@@H]2c2ccccc21` reads 79% (active).
Regarding `CC(=O)Nc1ccc(-c2csc(Nc3ccnc4cc(Cl)ccc34)n2)cc1`, the growth inhibition is 40%.
The same measure, in the same setting: in the case of `O=C(Nc1ccc(/C=C/c2ccc(NC(=O)c3cc(S(=O)(=O)O)c4cccnc4c3O)cc2S(=O)(=O)O)c(S(=O)(=O)O)c1)c1cc(S(=O)(=O)O)c2cccnc2c1O` it was 98% (active).
Turning to `COc1ccccc1C1C2=C(COC2=O)OC(C)(C)Oc2cc3c(cc21)OCO3` (stereo not given), the growth inhibition is 97% (active).
Consider `COC(=O)CSc1n[nH]c(-c2ccc(O)c([N+](=O)[O-])c2)n1`, for which the growth inhibition was 51%.
For the compound `COc1ccc(CN2CCCN(Cc3ccc(OC)cc3OC)C2c2cccc([N+](=O)[O-])c2O)c(OC)c1`, the growth inhibition was 31%.
On to `Oc1c(Cl)cc(C(c2cc(Cl)c(O)c(Cl)c2)C(Cl)(Cl)Cl)cc1Cl`, for which the growth inhibition is 99% (active).
For the compound `Cc1cc(Cl)cc2c1NC(=O)C2(O)C/C(=N/NC(=O)CC#N)c1cccc([N+](=O)[O-])c1` (stereo not given), the growth inhibition was 13%.
On to `COc1ccc(C2Oc3ccc(Cl)cc3C=C2[N+](=O)[O-])cc1` (stereo not given), for which the growth inhibition is 94% (active).
In the case of `CN(Cc1cc(Cl)cc(Cl)c1O)Cc1c(O)ccc2ccccc12`, the growth inhibition is 100% (active).
Consider `Cc1c(NC(=O)/C(=N/NC(=S)N=N)C2C(=O)CC(C)(C)CC2=O)c(O)c2ccccc2c1O`, for which the growth inhibition was 98% (active).
For `O=C1CCC(Cc2ccccc2Br)C(=O)N1` (stereo not given), the growth inhibition is 6%.
Turning to `O=C1CSc2ccccc2-n2cccc21`, the growth inhibition was 77% (active).
Consider `CCCc1cc2c(cc1CS(=O)(=O)CC)OCO2`, for which the growth inhibition was 17%.
Consider `CS(=O)(=O)C(c1nc2nnc(NC(=O)Nc3ccc(Cl)cc3)n2[nH]c1=O)c1nc2nnc(NC(=O)Nc3ccc(Cl)cc3)n2[nH]c1=O`, for which the growth inhibition was 19%.
On to `COc1cc(C2c3cc4c(cc3OC3(O)C=C(C)OC(=O)C23)OCO4)cc(OC)c1OC` (stereo not given), for which the growth inhibition is -3%.
Consider `CC(C)OCc1cccc2ccnc(COC(C)C)c12`, for which the growth inhibition is 91% (active).
Regarding `COc1cc2c(cc1OC)-c1nc(Nc3ccccc3)sc1CC2`, the growth inhibition is 92% (active).
Still for that read-out and setting: the result for `NC(=O)CCSC(=S)N1CCOCC1` reads -5%; that for `CC1=C(c2ccccc2)C(=O)OC1=O`, 3%; that for `CC1=C(C)CC2C(=O)C(C(O)CC(C)C)=CC(=O)C2C1` (stereo not given), 97% (active).
